Measured values: PubChem BioAssay (Tox21)
Several values for one entry are separate records, joined by “and”; a condition that tells them apart may be missing. Equal values may be shown once. Records with an inconclusive call do not appear. The source holds several records for some structures; these can differ, active in one and inactive in another. Activity calls are given as the source filed them. Calls come from the whole dose curve.

What was measured:
[1] = target: Acetylcholinesterase (Homo sapiens) (UniProt P22303); experiment: Acetylcholinesterase (AChE) small molecule antagonists: colormetric cell-based qHTS assay (AID 1347395); note: nearly all actives have a fitted effect of over 30% in size; note: potency is the fitted concentration of half-maximal effect
Procedure, shortened: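 SH-SY5Y cells, plated overnight at 37 C, were exposed to compounds for 30 min at 37 C and 5% CO2. Acetylthiocholine plus DTNB was then added, and thiocholine from endogenous AChE was quantified colorimetrically after 90 min at 37 C.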

[2] = target: Acetylcholinesterase (Homo sapiens) (UniProt P22303); experiment: Acetylcholinesterase (AChE) small molecule antagonists: enzyme-based qHTS assay (AID 1347397); settings: Potency: AChE enzyme activity inhibition; outcome: AChE enzyme activity inhibition; note: nearly all actives have a fitted effect of over 55% in size; note: potency is the fitted concentration of half-maximal effect
Procedure, shortened: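 rhAChE 50 mU/mL (dispensed) + cpd or DMSO, 30 min RT; add DTNB/acetylthiocholine cocktail, 10 min RT; colorimetric thiocholine readout. qHTS, 1536-well format.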

[3] = target: Acetylcholinesterase (Homo sapiens) (UniProt P22303); experiment: Acetylcholinesterase (AChE) small molecule antagonists: fluorescence cell-based qHTS assay (AID 1347398); settings: Potency: AChE activity; outcome: AChE activity; note: nearly all actives have a fitted effect of over 50% in size; note: potency is the fitted concentration of half-maximal effect
Procedure, shortened: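 Read-out is Thiolite Green fluorescence at Ex/Em = 490/520 nm, formed by reaction with thiocholine released when cellular AChE in SH-SY5Y cells hydrolyzes acetylthiocholine. Compounds were preincubated 30 min at 37 C before substrate.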

[4] = target: Acetylcholinesterase (Homo sapiens) (UniProt P22303); experiment: Acetylcholinesterase (AChE) small molecule antagonists: enzyme-based qHTS assay with human liver microsomes (AID 1347399); settings: Potency: qHTS inhibition; outcome: qHTS inhibition; note: nearly all actives have a fitted effect of over 60% in size
Procedure, shortened: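 Recombinant human AChE (50 mU/mL in the enzyme mix) and human liver microsomes (0.25 mg/mL final) were preincubated with compound and NADPH (0.25 mg/mL final) for 30 min at 37 C. Acetylthiocholine/DTNB was then added; thiocholine was read colorimetrically after 10 min at room temperature.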
% is set by controls: 0 for no effect and ±100 for the full control effect.

Sequence of Acetylcholinesterase (Homo sapiens) (P22303 whole entry, looked up): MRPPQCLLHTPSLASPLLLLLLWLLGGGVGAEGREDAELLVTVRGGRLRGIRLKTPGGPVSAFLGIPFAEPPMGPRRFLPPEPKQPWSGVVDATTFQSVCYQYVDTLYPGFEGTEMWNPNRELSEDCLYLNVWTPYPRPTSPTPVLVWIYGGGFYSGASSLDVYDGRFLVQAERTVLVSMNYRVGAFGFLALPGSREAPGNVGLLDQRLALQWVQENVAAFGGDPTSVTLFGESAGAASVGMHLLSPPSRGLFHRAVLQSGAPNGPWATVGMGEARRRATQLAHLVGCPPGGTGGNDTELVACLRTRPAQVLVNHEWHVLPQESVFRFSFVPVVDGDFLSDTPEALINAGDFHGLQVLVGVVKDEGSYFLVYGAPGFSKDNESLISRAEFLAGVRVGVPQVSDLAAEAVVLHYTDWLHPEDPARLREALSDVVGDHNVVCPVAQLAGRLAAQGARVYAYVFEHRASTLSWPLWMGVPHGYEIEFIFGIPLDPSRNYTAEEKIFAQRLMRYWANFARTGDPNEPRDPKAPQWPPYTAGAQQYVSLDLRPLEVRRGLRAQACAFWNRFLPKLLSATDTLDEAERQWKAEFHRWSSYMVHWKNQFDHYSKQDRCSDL

C/C=C/C=C/CCCCCCCO
inactive: Potency [1] | Potency [2] | Potency [3]

c1coc(CNc2ncnc3nc[nH]c23)c1
inactive: Potency [1] | Potency [2] | Potency [3]

CSc1ccc2c(c1)N(CCC1CCCCN1C)c1ccccc1S2 (stereo not given)
inactive: Potency [4]
79.3 µM (active) and inactive: Potency [2]
active: Potency [1] 70.7 µM | Potency [3] 31.6 µM

COc1ccc(CCN(C)CCCC(C#N)(c2ccc(OC)c(OC)c2)C(C)C)cc1OC (stereo not given)
inactive: Potency [1] | Potency [2] | Potency [3]

Nc1ccc(S(=O)(=O)NC(=O)c2ccccc2)cc1
inactive: Potency [1] | Potency [2] | Potency [3] | Potency [4]

CCCCCCCCCCCCCCCCBr
inactive: activity, negative = inhibition [1] 0.0868% [at 23.6 µM] | activity change, negative = inhibition [2] 2.89% [at 23.6 µM] | activity change, negative = inhibition [3] -0.68% [at 23.8 µM] | activity change, negative = inhibition [4] 0.57% [at 23.6 µM]

O=C(Cl)c1ccc(F)c(Cl)c1
inactive: Potency [1] | Potency [2] | Potency [3]

COC(Cc1ccccc1)OC
inactive: Potency [1] | Potency [2] | Potency [3] | Potency [4]

COC(=O)C1=C(C)NC(C)=C(C(=O)OC)C1c1ccccc1[N+](=O)[O-]
inactive: Potency [1] | Potency [2] | Potency [3]

O=C(Cl)c1c(Cl)cccc1Cl
active: Potency [1] 64 µM | Potency [3] 40.4 µM
inactive: Potency [2]

O=C(O)Cc1cn(-c2ccccc2)nc1-c1ccc(Cl)cc1
inactive: Potency [1] | Potency [2] | Potency [3] | Potency [4]

CCOC(=O)c1c(N)sc2c1CCN(Cc1ccccc1)C2
active: Potency [1] 12.3 µM | Potency [2] 24.5 µM | Potency [3] 12.3 µM

CCOC(=O)[C@H](CCc1ccccc1)N[C@@H](C)C(=O)N1Cc2ccccc2C[C@H]1C(=O)O
inactive: Potency [1] | Potency [2] | Potency [3]

NC(=S)NC(N)=S
inactive: Potency [1] | Potency [2] | Potency [3] | Potency [4]

Cc1cc(C2CCCCC2)n(O)c(=O)c1
inactive: Potency [1] | Potency [2] | Potency [3]

O=C(O)c1ccccc1NCCc1ccccc1
inactive: Potency [1] | Potency [2] | Potency [3] | Potency [4]

O=S(=O)(Cl)c1c(Cl)cccc1Cl
inactive: Potency [1] | Potency [2] | Potency [3] | Potency [4]

COc1cc(NCc2ccc3nc(N)nc(N)c3c2C)cc(OC)c1OC
active: Potency [1] 8.71 µM | Potency [2] 30.9 µM | Potency [3] 3.09 µM

CN=C(N)NC(=O)Nc1c(C)cccc1C
inactive: Potency [1] | Potency [2] | Potency [3]

CC(O)COCC(C)O (stereo not given)
inactive: Potency [1] | Potency [2] | Potency [3] | Potency [4]

CCCC[C@H]1CN(CC2CCOCC2)C(=O)OC12CCN(C1(C)CCN(C(=O)c3c(C)ncnc3C)CC1)CC2
inactive: Potency [1] | Potency [2] | Potency [3] | Potency [4]

CCC(=O)C1CC(C(C)C)CC=C1C (stereo not given)
inactive: Potency [1] | Potency [2] | Potency [3] | Potency [4]

[O-]/[N+](=N\O)c1ccccc1
inactive: Potency [1] | Potency [2] | Potency [3] | Potency [4]

Cc1cc(N)no1
inactive: Potency [1] | Potency [2] | Potency [3] | Potency [4]

CCOC(=O)/C=C\C(=O)OCC
inactive: Potency [1] | Potency [2] | Potency [3] | Potency [4]

O=S(=O)(O)CO
inactive: Potency [1] | Potency [2] | Potency [3] | Potency [4]

CCOC(=O)[C@H](CCc1ccccc1)N[C@@H](C)C(=O)N1CCC[C@H]1C(=O)O
inactive: Potency [1] | Potency [2] | Potency [3] | Potency [4]

CCCCNc1ccc(NCCCC)c2c1C(=O)c1ccccc1C2=O
inactive: activity, negative = inhibition [1] -1.89% [at 23.6 µM] | activity change, negative = inhibition [2] -0.954% [at 23.6 µM] | activity change, negative = inhibition [3] 1.62% [at 23.8 µM] | activity change, negative = inhibition [4] -2.27% [at 23.6 µM]

Cc1cc(C)c(C(=O)O)c(C)c1
inactive: Potency [1] | Potency [2] | Potency [3] | Potency [4]

COc1ccc(OC)c(N=Nc2c(O)ccc3ccccc23)c1
inactive: Potency [1] | Potency [2] | Potency [3] | Potency [4]

CC(=O)Nc1c(I)cc(I)c(C(=O)O)c1I
inactive: Potency [1] | Potency [2] | Potency [3] | Potency [4]

Oc1ccc2c(c1)CCC2
inactive: Potency [1] | Potency [2] | Potency [3] | Potency [4]

Cc1c(C(N)=O)cc([N+](=O)[O-])cc1[N+](=O)[O-]
inactive: Potency [1] | Potency [2] | Potency [3] | Potency [4]

Cc1cccc2sc(N)nc12
inactive: Potency [1] | Potency [2] | Potency [3] | Potency [4]

Nc1ccc(N=Nc2ccc(N)cc2)cc1
inactive: Potency [1] | Potency [2] | Potency [3] | Potency [4]

O=C(/C=C/c1ccccc1)OCc1ccccc1
inactive: Potency [1] | Potency [2] | Potency [3] | Potency [4]

COC1=C(OC)C(=O)C(CCCCCCCCCCO)=C(C)C1=O
inactive: Potency [1] | Potency [2] | Potency [3] | Potency [4]

CCCCCCC(C)(C)C(=O)O
inactive: Potency [1] | Potency [2] | Potency [3] | Potency [4]

Oc1ccc(Cc2ccccc2O)cc1
inactive: Potency [1] | Potency [2] | Potency [3] | Potency [4]

NC(=O)NC(N)=O
inactive: Potency [1] | Potency [2] | Potency [3] | Potency [4]

CC(C)(C)C1=CC(=O)C(C(C)(C)C)=CC1=O
inactive: Potency [1] | Potency [2] | Potency [3] | Potency [4]

Cc1ccc(S(=O)(=O)Oc2ccc(N=Nc3ccc(-c4ccc(N=Nc5c(O)ccc6cc(S(=O)(=O)O)cc(S(=O)(=O)O)c56)c(C)c4)cc3C)cc2)cc1
active: Potency [2] 8.97 µM and 4.12 µM
inactive: Potency [1] | Potency [3] | Potency [4]

CC(C)OC(=O)C(C)(C)Oc1ccc(C(=O)c2ccc(Cl)cc2)cc1
inactive: Potency [1] | Potency [2] | Potency [3] | Potency [4]

O=C1CCCCC1C1CCCCC1 (stereo not given)
inactive: Potency [1] | Potency [2] | Potency [3] | Potency [4]

Cc1oc(-c2ccccc2)nc1CCOc1ccc(C[C@H](Nc2ccccc2C(=O)c2ccccc2)C(=O)O)cc1
inactive: Potency [1] | Potency [3] | Potency [4]
active: Potency [2] 56.4 µM

CN1CCC(=C2c3ccccc3CCc3cccnc32)CC1
inactive: Potency [1] | Potency [2] | Potency [3] | Potency [4]

CCCOc1ccc(S(=O)(=O)N2CCN(CC)CC2)cc1-c1nc2c(CC)n(Cc3ccccn3)nc2c(=O)[nH]1
inactive: Potency [1] | Potency [2] | Potency [3] | Potency [4]

O=C1NCN(c2ccccc2)C12CCN(CCCC(c1ccc(F)cc1)c1ccc(F)cc1)CC2
inactive: Potency [1] | Potency [2] | Potency [3] | Potency [4]

CCCC(C)C(=O)OCC (stereo not given)
inactive: Potency [1] | Potency [2] | Potency [3] | Potency [4]

C1N2CN3CN1CN(C2)C3
inactive: Potency [1] | Potency [2] | Potency [3] | Potency [4]

CC(C)=CC(=O)O
inactive: Potency [1] | Potency [2] | Potency [3] | Potency [4]

CC(C)CCCCCOC(=O)CS
inactive: Potency [1] | Potency [2] | Potency [3] | Potency [4]

C[C@@H]1C[C@H]2[C@@H]3CCC4=CC(=O)C=C[C@]4(C)[C@@]3(F)[C@@H](O)C[C@]2(C)[C@H]1C(=O)CO
inactive: Potency [1] | Potency [2] | Potency [3] | Potency [4]

O=C(NCCN1CCOCC1)c1ccc(Cl)cc1
inactive: Potency [1] | Potency [2] | Potency [3] | Potency [4]
